These results are taken from PubChem BioAssay AID652128 (Broad Institute, 2013).

The other results are listed elsewhere or left out. Results filed as inconclusive are left out. Active and inactive are the calls of the source.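 How the source made its calls: active means fitted half-maximal concentration for signal loss at or below twice the highest dose tested, in every separate run (actives reach about 64 µM in these data); inconclusive means runs disagree, or flat partial signal loss, or poor fit; inactive means the rest.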

As usually defined, the AC50 is the concentration giving half of the maximal activity seen.

This experiment can be described thus: DNA binders displacing acridine orange – biochemical, fluorescence polarization, cherry-pick, artefact control for RAD52 inhibitor project, dose response (AID 652128). Conditions: Salmon sperm DNA/acridine orange FP displacement, DNA binding. For orientation: Fluorescence polarisation rises when a labelled molecule tumbles more slowly, as on binding a larger partner.
Consider `CN1CCN(c2nc(Nc3ccc(O)cc3)nc3ccccc23)CC1`, for which the compound was classed as inactive.
Consider `Cc1cccc(-c2nc3ccc(C(=O)NCCN4CCN(C)CC4)cc3nc2-c2cccc(C)c2)c1`, for which the outcome was inactive.
Take `Cc1ccc(C(=O)N/C(=C/c2ccc(-c3cccc([N+](=O)[O-])c3)o2)C(=O)NCCCN(C)C)cc1`: the result was inactive.
Regarding `CCN(CC)CCOc1ccc2c(c1)C(=NNC(=O)c1ccccn1)c1cc(OCCN(CC)CC)ccc1-2`, the AC50 is 4.27 µM (active).
With `COc1cccc(CNc2nc(NCc3cccs3)nc3ccsc23)c1`, the compound was called inactive.
In the case of `Cn1ccc(=Nc2ccc(NC(=O)c3ccc(N=c4ccn(C)c5ccc([N+](=O)[O-])cc45)cc3)cc2)cc1`, the outcome was inactive.
For `COc1ccc(CC(N)c2csc(NC(=O)Nc3ccc(C(C)C)cc3)n2)cc1` (stereo unspecified), the result was inactive.
On to `CCN1CCN(CCNC(=O)c2ccc(/C=C3/Sc4ccccc4N(Cc4cccc(C)c4)C3=O)cc2)CC1`, for which the result was inactive.
Take `CN(C)CCNC(=O)c1ccc(Cl)c2cc3ccccc3nc12`: the AC50 is 13.1 µM (active).
As to `CN(Cc1ccccc1F)c1cc2c(c3c1ccn3C)C1CCC2O1` (stereo unspecified), the compound was classed as inactive.
For `Cc1cccc(NC(=S)NC23CN4CN(CN(C4)C2)C3)c1`, the result was inactive.
Turning to `CN1CCN(C2Cc3ccc(Cl)cc3Sc3ccc(F)cc32)CC1` (stereo unspecified), the outcome was inactive.
Still for that read-out and setting: for `CCN(CC)CCC(c1ccc2c(c1)OCO2)c1c(OC)cc(OC)c2c(-c3ccccc3)cc(=O)oc12` (stereo unspecified) the value was “inactive”; for `CC(=O)Nc1cc(-c2ccc(N3CCN(C)CC3)cc2)cn2c(-c3cccc(C(=O)N(C)C)c3)cnc12`, “inactive”; for `CCn1cc(CN2CCC(C(=O)Nc3cccc(-c4cccc(Cl)c4)c3)CC2)cn1`, “inactive”.
In the case of `CCN(CC)CCCNC(=O)c1cc2c(=O)[nH]c3ccc(C)cc3c2s1`, the half-maximal activity concentration (AC50) was 49.6 µM (active).
For `CN1CCC(CN)(N2CCN(c3ccccc3)CC2)CC1`, the compound was called inactive.
On the same count and under the same terms, under `CCN(CC(=O)Nc1ccc(NC(C)=O)cc1)C(=O)C1CC(=O)N(c2ccc3c(c2)OCCO3)C1` (stereo unspecified) stands “inactive”; under `Oc1ccc(N=Cc2sc3ccccc3c2Cl)cc1`, “inactive”; under `CCCCCCCCCCOC(=O)Cn1c(COc2ccc(C)cc2)[n+](C)c2ccccc21`, “inactive”.
Regarding `CN(C)CCN1CCN(c2cc(-c3cccc(Cl)c3)nc3ccnn23)CC1`, the outcome was inactive.
For the compound `CC(=O)Nc1ccc(CNc2nc(NCCN(C)C)nc3cc(-c4ccccc4)sc23)cc1`, the result was inactive.
Still for that read-out and setting: for `CCN(CC)CCN(C(=O)c1ccc2c(c1)CCCC2)c1nc2c(OC)cccc2s1` the value was “inactive”.
Consider `CCOCCCNC(=S)Nc1ccc2nc(N3CCN(CC)CC3)cc(C)c2c1`, for which the call was inactive.
Still for that read-out and setting: for `CN(C)CCNC(=O)c1cccc(-c2cnc3c(NC=O)cc(-c4cccc(C(F)(F)F)c4)cn23)c1` the value was “inactive”; for `Cc1ccc2c(c1)C1CN(C)CCC1N2S(=O)(=O)c1ccc(Oc2ccc([N+](=O)[O-])cc2)cc1` (stereo unspecified), “inactive”.
